Article PMC7862700, “An all-to-all approach to the identification of sequence-specific readers for epigenetic DNA modifications on cytosine”

Legend:
Assay in all cases: DAPPL (digital affinity profiling via proximity ligation, sequencing); 10 mM Tris-HCl pH 7.5, 50 mM NaCl, 1 mM DTT, 4% glycerol, room temperature, 30 min; GST-TFs on glutathione beads, 16-mer random dsDNA library, 0.1% formaldehyde crosslink after washing; high values mean tight binding
Conditions in all cases: protein: recombinant; tags: N-terminal GST; dsDNA, one strand shown
[1] = target: T1, FEV (Homo sapiens, UniProt Q99581 1-238)
T1 sequence: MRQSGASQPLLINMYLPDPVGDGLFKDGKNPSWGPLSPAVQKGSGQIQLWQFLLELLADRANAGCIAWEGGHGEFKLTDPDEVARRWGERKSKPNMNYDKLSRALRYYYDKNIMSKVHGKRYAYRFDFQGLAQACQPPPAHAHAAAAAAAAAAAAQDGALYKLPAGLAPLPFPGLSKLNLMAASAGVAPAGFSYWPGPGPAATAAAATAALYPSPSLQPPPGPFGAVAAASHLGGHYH
In short: (§1)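 Binding signal is given per hexamer as its read frequency for a factor divided by its frequency in the tag-only sample. GST-fused human transcription factors were expressed in yeast, captured on glutathione beads, barcoded with DNA and pooled with that sample, then incubated with 200 nmole of a 16-mer random double-stranded DNA library in Tris/NaCl/DTT/glycerol buffer for 30 min at room temperature. The pools were then washed, crosslinked, proximity-ligated, amplified by PCR and sequenced on an Illumina NextSeq500.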

[2] = target: ETV5 (Homo sapiens, UniProt P41161 1-510)
In short: as §1

[3] = target: T2, SPIC (Homo sapiens, UniProt Q8N5J4 1-248)
T2 sequence: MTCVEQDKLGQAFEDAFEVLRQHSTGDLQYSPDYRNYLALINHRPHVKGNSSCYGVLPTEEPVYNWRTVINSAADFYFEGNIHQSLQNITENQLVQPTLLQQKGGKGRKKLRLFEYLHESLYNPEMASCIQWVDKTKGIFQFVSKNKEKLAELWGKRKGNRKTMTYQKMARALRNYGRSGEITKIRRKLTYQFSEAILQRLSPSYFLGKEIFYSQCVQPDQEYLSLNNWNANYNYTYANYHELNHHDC
In short: as §1

[4] = target: ELF4 (Homo sapiens, UniProt Q99607 1-663)
In short: as §1

[5] = target: T3, ELK4 (Homo sapiens, UniProt P28324-2 1-405)
T3 sequence: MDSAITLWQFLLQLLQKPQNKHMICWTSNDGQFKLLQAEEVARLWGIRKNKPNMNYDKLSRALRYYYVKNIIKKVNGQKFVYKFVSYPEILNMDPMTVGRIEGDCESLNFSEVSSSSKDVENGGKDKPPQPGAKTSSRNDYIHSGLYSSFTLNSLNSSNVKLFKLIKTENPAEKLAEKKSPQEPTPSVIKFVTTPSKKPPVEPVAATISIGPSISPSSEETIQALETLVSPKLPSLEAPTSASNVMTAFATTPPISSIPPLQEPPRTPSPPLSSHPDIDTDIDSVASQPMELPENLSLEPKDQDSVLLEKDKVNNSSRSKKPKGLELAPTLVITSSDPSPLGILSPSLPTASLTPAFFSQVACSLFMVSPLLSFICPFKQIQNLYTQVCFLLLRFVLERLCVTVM
In short: as §1

[6] = target: T4, ETV2 (Homo sapiens, UniProt O00321 1-342)
T4 sequence: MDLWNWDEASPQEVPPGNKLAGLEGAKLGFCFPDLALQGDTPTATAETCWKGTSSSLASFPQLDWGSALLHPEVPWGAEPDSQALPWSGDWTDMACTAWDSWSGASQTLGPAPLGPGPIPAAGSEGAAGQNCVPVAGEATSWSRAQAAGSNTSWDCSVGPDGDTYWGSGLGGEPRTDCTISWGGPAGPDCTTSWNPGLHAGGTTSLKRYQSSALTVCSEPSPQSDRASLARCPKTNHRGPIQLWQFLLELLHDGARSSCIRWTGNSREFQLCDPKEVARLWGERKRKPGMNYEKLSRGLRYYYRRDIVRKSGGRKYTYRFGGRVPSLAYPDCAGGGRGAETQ
In short: as §1

[7] = target: T5, ELF3 (Homo sapiens, UniProt P78545 1-371)
T5 sequence: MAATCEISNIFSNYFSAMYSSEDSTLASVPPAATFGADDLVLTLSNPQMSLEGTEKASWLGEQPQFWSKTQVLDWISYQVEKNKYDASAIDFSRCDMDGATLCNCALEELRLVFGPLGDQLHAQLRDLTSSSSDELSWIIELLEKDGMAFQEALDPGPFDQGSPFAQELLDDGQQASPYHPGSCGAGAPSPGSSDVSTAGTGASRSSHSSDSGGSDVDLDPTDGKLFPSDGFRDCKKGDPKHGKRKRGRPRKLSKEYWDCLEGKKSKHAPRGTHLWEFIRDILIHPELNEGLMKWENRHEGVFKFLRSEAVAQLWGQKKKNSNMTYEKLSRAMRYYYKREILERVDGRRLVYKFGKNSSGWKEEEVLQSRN
In short: as §1

[8] = target: ETV1 (Homo sapiens, UniProt P50549 1-477)
In short: as §1

[9] = target: T6, ERF (Homo sapiens, UniProt P50548 1-548)
T6 sequence: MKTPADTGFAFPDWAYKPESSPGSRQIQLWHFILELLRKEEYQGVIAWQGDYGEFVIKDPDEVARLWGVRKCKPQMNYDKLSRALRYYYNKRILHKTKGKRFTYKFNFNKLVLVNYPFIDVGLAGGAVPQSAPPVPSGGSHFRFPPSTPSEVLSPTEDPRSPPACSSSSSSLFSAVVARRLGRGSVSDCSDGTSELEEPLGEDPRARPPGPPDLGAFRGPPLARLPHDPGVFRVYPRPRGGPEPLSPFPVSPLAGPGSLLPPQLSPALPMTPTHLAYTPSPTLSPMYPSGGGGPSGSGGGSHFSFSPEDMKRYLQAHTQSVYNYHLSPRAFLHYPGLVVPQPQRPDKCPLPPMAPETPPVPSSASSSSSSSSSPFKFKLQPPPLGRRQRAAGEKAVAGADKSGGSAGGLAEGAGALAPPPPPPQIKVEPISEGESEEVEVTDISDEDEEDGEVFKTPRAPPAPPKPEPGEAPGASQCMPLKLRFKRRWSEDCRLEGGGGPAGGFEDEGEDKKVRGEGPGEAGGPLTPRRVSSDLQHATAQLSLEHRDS
In short: as §1

[10] = target: T7, ETV3L (Homo sapiens, UniProt Q6ZN32 1-361)
T7 sequence: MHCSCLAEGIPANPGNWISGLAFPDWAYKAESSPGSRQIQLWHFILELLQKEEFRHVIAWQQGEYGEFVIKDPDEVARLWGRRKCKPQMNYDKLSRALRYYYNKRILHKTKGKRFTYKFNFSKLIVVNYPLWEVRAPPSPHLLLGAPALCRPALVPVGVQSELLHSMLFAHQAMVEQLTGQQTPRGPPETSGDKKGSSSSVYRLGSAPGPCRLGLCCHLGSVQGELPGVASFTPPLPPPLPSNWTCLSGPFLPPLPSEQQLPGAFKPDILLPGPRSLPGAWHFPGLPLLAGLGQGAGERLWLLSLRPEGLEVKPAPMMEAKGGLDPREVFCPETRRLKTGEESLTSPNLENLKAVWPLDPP
In short: as §1

[11] = target: T8, ETS2 (Homo sapiens, UniProt P15036 1-469)
T8 sequence: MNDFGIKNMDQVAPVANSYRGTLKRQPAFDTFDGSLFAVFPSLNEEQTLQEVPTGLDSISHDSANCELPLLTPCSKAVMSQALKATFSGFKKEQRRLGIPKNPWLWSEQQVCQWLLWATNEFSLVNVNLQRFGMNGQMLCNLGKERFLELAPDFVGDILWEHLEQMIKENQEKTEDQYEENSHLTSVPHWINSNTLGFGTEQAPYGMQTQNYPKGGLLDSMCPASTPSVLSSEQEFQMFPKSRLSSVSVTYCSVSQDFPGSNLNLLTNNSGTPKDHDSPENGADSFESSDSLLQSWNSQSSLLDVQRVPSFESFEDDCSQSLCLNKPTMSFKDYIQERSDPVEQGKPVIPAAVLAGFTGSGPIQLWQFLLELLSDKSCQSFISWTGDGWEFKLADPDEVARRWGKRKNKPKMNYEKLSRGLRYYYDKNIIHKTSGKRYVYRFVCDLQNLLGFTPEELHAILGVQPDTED
In short: as §1

[12] = target: T9, SPDEF (Homo sapiens, UniProt O95238 1-335)
T9 sequence: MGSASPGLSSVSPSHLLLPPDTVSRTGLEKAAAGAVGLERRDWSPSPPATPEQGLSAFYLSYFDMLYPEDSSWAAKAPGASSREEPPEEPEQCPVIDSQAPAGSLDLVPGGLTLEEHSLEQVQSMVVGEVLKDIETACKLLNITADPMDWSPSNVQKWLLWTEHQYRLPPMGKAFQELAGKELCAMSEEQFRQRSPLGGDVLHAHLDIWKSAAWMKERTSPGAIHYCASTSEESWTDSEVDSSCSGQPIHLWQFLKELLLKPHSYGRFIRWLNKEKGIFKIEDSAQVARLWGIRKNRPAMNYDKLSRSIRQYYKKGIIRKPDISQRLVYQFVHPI
In short: as §1

[13] = target: T10, ETV7 (Homo sapiens, UniProt Q9Y603 1-341)
T10 sequence: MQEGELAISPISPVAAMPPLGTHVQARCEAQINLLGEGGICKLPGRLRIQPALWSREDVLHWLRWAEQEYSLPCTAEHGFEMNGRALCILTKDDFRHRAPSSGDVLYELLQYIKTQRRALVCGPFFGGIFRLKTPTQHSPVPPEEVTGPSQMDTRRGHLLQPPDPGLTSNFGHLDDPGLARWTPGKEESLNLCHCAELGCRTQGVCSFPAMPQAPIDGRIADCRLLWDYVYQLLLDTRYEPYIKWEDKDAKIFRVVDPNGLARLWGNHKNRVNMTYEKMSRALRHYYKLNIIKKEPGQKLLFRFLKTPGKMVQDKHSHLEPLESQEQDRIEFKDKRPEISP
In short: as §1

[14] = target: T11, ELF5 (Homo sapiens, UniProt Q9UKW6-2 1-255)
T11 sequence: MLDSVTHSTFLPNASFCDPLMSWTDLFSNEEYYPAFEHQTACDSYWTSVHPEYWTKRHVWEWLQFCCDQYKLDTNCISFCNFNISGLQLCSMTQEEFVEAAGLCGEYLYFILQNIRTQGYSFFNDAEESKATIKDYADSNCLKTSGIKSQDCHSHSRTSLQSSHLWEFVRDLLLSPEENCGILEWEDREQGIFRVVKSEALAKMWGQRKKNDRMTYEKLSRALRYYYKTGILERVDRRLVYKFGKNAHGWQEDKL
In short: as §1

[15] = target: T12, ETV3 (Homo sapiens, UniProt P41162-2 1-143)
T12 sequence: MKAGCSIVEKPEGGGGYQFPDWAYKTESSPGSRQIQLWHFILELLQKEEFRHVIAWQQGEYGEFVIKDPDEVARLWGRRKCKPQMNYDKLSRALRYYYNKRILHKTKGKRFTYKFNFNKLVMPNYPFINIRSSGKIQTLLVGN
In short: as §1

[16] = target: ETV6 (Homo sapiens, UniProt P41212 1-452)
In short: as §1

Sequence of ELF4 (Q99607 whole entry): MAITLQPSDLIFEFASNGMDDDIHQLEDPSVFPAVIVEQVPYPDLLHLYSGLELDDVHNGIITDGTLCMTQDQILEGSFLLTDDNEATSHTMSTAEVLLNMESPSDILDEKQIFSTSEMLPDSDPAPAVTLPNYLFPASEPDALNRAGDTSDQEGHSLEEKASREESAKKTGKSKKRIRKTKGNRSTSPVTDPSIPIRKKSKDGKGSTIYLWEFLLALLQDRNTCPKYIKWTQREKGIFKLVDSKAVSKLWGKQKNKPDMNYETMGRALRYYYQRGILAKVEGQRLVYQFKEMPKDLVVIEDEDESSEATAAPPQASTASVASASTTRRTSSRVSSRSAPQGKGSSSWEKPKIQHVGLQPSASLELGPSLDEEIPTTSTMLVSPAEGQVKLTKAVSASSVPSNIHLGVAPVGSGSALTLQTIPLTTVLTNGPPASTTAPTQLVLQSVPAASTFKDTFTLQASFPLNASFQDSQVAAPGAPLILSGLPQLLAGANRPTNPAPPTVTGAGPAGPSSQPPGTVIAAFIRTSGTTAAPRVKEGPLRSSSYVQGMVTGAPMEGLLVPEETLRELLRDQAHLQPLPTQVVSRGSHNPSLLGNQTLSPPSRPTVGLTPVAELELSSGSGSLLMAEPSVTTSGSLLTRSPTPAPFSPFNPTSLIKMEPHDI
Sequence of ETV6 (P41212 whole entry): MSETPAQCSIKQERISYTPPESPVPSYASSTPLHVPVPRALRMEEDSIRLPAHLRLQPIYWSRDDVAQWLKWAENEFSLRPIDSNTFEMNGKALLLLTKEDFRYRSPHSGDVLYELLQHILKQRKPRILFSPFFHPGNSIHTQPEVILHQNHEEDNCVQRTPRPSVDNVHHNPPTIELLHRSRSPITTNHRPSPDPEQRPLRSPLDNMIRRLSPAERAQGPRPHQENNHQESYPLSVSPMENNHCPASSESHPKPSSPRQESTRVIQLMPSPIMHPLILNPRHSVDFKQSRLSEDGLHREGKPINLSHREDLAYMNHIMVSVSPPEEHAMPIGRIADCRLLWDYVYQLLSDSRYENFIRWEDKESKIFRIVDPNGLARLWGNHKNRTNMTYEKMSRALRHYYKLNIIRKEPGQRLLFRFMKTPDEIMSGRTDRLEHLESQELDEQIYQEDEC
Sequence of ETV5 (P41161 whole entry): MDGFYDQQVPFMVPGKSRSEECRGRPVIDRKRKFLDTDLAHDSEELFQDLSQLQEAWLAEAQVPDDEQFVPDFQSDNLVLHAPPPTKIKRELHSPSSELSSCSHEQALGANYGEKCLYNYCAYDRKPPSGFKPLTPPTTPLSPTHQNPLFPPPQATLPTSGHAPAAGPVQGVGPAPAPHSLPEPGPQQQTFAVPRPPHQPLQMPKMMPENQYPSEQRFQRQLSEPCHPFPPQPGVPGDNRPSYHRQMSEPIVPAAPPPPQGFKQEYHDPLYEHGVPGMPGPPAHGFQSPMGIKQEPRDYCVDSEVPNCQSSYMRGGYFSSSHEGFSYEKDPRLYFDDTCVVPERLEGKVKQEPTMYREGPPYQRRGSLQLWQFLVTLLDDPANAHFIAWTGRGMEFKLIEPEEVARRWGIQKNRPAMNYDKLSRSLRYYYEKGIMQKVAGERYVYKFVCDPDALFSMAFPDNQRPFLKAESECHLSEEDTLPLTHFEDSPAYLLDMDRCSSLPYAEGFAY
Sequence of ETV1 (P50549 whole entry): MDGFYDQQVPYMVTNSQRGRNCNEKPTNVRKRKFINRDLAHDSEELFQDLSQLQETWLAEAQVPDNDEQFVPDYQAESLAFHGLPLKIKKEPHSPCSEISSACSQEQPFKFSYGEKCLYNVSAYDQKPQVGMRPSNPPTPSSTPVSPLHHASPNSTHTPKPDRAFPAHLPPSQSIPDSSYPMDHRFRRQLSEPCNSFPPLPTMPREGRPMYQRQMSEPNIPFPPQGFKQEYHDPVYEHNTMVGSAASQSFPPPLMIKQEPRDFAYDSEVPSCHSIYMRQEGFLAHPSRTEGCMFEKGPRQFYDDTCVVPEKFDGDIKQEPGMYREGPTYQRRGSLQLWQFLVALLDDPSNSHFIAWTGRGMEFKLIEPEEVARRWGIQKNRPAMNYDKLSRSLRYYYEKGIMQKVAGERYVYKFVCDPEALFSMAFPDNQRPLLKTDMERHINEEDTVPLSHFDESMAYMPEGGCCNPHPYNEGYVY

GACTAC
binding signal [1]: 1.08 fold enrichment (6-mer frequency, TF over GST control)
binding signal [2]: 1.15 fold enrichment (6-mer frequency, TF over GST control)
binding signal [3]: 1.13 fold enrichment (6-mer frequency, TF over GST control)
binding signal [4]: 1.11 fold enrichment (6-mer frequency, TF over GST control)
binding signal [5]: 1.18 fold enrichment (6-mer frequency, TF over GST control)
binding signal [6]: 1.22 fold enrichment (6-mer frequency, TF over GST control)
binding signal [7]: 1.2 fold enrichment (6-mer frequency, TF over GST control)
binding signal [8]: 1.17 fold enrichment (6-mer frequency, TF over GST control)
binding signal [9]: 1.19 fold enrichment (6-mer frequency, TF over GST control)
binding signal [10]: 1.17 fold enrichment (6-mer frequency, TF over GST control)
binding signal [11]: 1.08 fold enrichment (6-mer frequency, TF over GST control)
binding signal [12]: 1.1 fold enrichment (6-mer frequency, TF over GST control)
binding signal [13]: 1.17 fold enrichment (6-mer frequency, TF over GST control)
binding signal [14]: 1.24 fold enrichment (6-mer frequency, TF over GST control)
binding signal [15]: 1.11 fold enrichment (6-mer frequency, TF over GST control)
binding signal [16]: 1.11 fold enrichment (6-mer frequency, TF over GST control)

CTCCGT
binding signal [1]: 1.14 fold enrichment (6-mer frequency, TF over GST control)
binding signal [2]: 1.24 fold enrichment (6-mer frequency, TF over GST control)
binding signal [3]: 1.14 fold enrichment (6-mer frequency, TF over GST control)
binding signal [4]: 1.3 fold enrichment (6-mer frequency, TF over GST control)
binding signal [5]: 1.37 fold enrichment (6-mer frequency, TF over GST control)
binding signal [6]: 1.17 fold enrichment (6-mer frequency, TF over GST control)
binding signal [7]: 1.13 fold enrichment (6-mer frequency, TF over GST control)
binding signal [8]: 1.15 fold enrichment (6-mer frequency, TF over GST control)
binding signal [9]: 1.07 fold enrichment (6-mer frequency, TF over GST control)
binding signal [10]: 1.19 fold enrichment (6-mer frequency, TF over GST control)
binding signal [11]: 1.22 fold enrichment (6-mer frequency, TF over GST control)
binding signal [12]: 1.05 fold enrichment (6-mer frequency, TF over GST control)
binding signal [13]: 1.33 fold enrichment (6-mer frequency, TF over GST control)
binding signal [14]: 1.14 fold enrichment (6-mer frequency, TF over GST control)
binding signal [15]: 1.22 fold enrichment (6-mer frequency, TF over GST control)
binding signal [16]: 1.16 fold enrichment (6-mer frequency, TF over GST control)

CATCAC
binding signal [1]: 1.16 fold enrichment (6-mer frequency, TF over GST control)
binding signal [2]: 1.13 fold enrichment (6-mer frequency, TF over GST control)
binding signal [3]: 1.26 fold enrichment (6-mer frequency, TF over GST control)
binding signal [4]: 1.12 fold enrichment (6-mer frequency, TF over GST control)
binding signal [5]: 1.29 fold enrichment (6-mer frequency, TF over GST control)
binding signal [6]: 1.11 fold enrichment (6-mer frequency, TF over GST control)
binding signal [7]: 1.14 fold enrichment (6-mer frequency, TF over GST control)
binding signal [8]: 1.1 fold enrichment (6-mer frequency, TF over GST control)
binding signal [9]: 1.17 fold enrichment (6-mer frequency, TF over GST control)
binding signal [10]: 1.07 fold enrichment (6-mer frequency, TF over GST control)
binding signal [11]: 1.12 fold enrichment (6-mer frequency, TF over GST control)
binding signal [12]: 1.15 fold enrichment (6-mer frequency, TF over GST control)
binding signal [13]: 1.08 fold enrichment (6-mer frequency, TF over GST control)
binding signal [14]: 1.11 fold enrichment (6-mer frequency, TF over GST control)
binding signal [15]: 1.13 fold enrichment (6-mer frequency, TF over GST control)
binding signal [16]: 1.13 fold enrichment (6-mer frequency, TF over GST control)
